# PubChem BioAssay (EPA / NIEHS)
# Records with an inconclusive call do not appear. The source made the active and inactive calls. How the source made its calls, unless noted: active means hit-call score of the fitted dose curve at least 0.9, where 1 is the maximum; inconclusive means response in the unintended direction; inactive means score below 0.9.
# How the values were obtained:
# [1] = CCTE_Simmons_CellTiterGLO_HEK293T: Viability Assessment in CCTE's Assays for Thyroperoxidase (TPO) Inhibition, Simmons Lab (AID 2283665)
# Outline: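 HEK293T cells in DMEM with 1% FBS were dosed with 8 concentrations (5 nM–87.5 uM final, 0.5% DMSO) for 24 hr at 37C; ATP content was read by CellTiter-Glo luminescence, loss-of-signal versus DMSO, three biological replicates.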
# [2] = molecular target: Luciferin 4-monooxygenase (Photinus pyralis) (UniProt P08659); test: CCTE_Simmons_QuantiLum_inhib_2: CCTE's Firefly Luciferase Inhibition Assay, Simmons Lab (AID 2283767)
# Outline: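 Recombinant firefly luciferase (5 ng/well, 200 mM potassium phosphate with 1 mg/ml BSA) was exposed to 8 concentrations from 5 nM to 87.5 uM (final, 0.5% DMSO) for 30 min at 37C in the dark. Loss of luminescence versus DMSO was read after injecting D-luciferin/ATP-analogue reagent.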
# PGR (gene 5241) [3] = molecular target: PGR (gene 5241) (UniProt P06401); test: TOX21_PR_BLA_Followup_Agonist_ratio: Tox21 HEK293 Progesterone Receptor (PR) Agonism Beta-lactamase Follow-Up Assay, Ratio (AID 2283933)
# Outline: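 PR-UAS-bla HEK293T cells (GAL4-UAS beta-lactamase reporter) in medium with 2% charcoal-stripped FBS received compounds after 6 hr at 37C, then incubated 16 hr. LiveBLAzer FRET substrate added, 2 hr room temperature; cleaved/uncleaved (ch2/ch1) ratio fitted upward versus DMSO.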
# PGR (gene 5241) [4] = molecular target: PGR (gene 5241) (UniProt P06401); test: TOX21_PR_BLA_Followup_Antagonist_ratio: Tox21 HEK293 Progesterone Receptor (PR) Antagonism Beta-lactamase Follow-Up Assay, Ratio (AID 2283934)
# Outline: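 PR-UAS-bla HEK293T cells in medium with 2% charcoal-stripped FBS were treated with compounds plus 1 nM (final) promegestone (R5020) for 16 hr at 37C. LiveBLAzer B/G FRET substrate was then added for 2 h at room temperature; signal is cleaved/uncleaved substrate ratio versus DMSO.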
# [5] = TOX21_PR_BLA_Followup_Agonist_viability: Viability Assessment in the Tox21 HEK293 Progesterone Receptor (PR) Agonism Beta-lactamase Follow-Up Assay (AID 2283935);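 further: signal loss means lower viability so actives are cytotoxic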
# Outline: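 PR-UAS-bla HEK293T cells in 2% charcoal-stripped FBS medium, compound added after 6 hr plating, 16 hr at 37C/5% CO2. After bla FRET read, CellTiter-Glo added; luminescence read after 30 min at room temperature; signal loss marks cytotoxicity.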
# [6] = TOX21_PR_BLA_Followup_Antagonist_viability: Viability Assessment in the Tox21 HEK293 Progesterone Receptor (PR) Antagonism Beta-lactamase Follow-Up Assay (AID 2283936);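 further: hits lower the luminescence signal meaning cytotoxicity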
# Outline: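 PR-UAS-bla HEK293T cells (3,000/well, 2% charcoal-stripped FBS) given compound plus R5020 agonist, 16 h at 37C. CellTiter-Glo added after bla read, 30 min at room temperature; luminescence loss indicates cytotoxicity.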
# PGR (gene 5241) [7] = molecular target: PGR (gene 5241) (UniProt P06401); test: TOX21_PR_LUC_Followup_Agonist: Tox21 HEK293 Progesterone Receptor (PR) Agonism Luciferase Follow-Up Assay (AID 2283937; active means hit-call score of the fitted dose curve at least 0.9, where 1 is the maximum; inactive means score below 0.9)
# Outline: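 HEK293-PR-A-luc cells, pre-cultured 5 days in medium with 10% charcoal-stripped FBS, were seeded at 3,000 cells/well, rested 5 h at 37C, then exposed to compounds 16 h at 37C; luciferase read by ONE-Glo luminescence after 30 min.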
# [8] = molecular target: Cellular tumor antigen p53 (Homo sapiens) (UniProt P04637); test: TOX21_p53_BLA_p4_ratio: Tox21 HCT-116 p53 Agonism Beta-lactamase Assay, Ratio, Phase 4 (AID 2283601)
# Outline: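 HCT-116 p53 beta-lactamase reporter cells (4000/well) preincubated 5 h, then compound (217-fold dilution of DMSO stock) for 16 h at 37C. CCF4-AM substrate added 2 h at room temperature; 460/530 nm emission ratio fitted upward versus DMSO.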
# [9] = TOX21_p53_BLA_p5_viability: Viability Assessment in the Tox21 HCT-116 p53 Agonism Beta-lactamase Assay, Phase 5 (AID 2283600)
# Outline: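 Cells were plated at 4000/well, rested 5 h at 37C, then given compounds in DMSO (217-fold dilution) for 16 h at 37C, 5% CO2. Following the CCF4-AM beta-lactamase read, CellTiter-Glo was added and luminescence was read after 30 min at room temperature.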
# [10] = molecular target: Thyroid hormone receptor alpha (Rattus norvegicus) + Thyroid hormone receptor beta (Rattus norvegicus) (UniProt P18113+P63059); test: TOX21_TR_LUC_GH3_Agonist_Followup: Tox21 GH3 Thyroid Hormone Receptor Agonism Luciferase Follow-Up Assay (AID 2283939)
# Outline: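 Rat GH3 cells (1,500/well) in serum-free assay medium, treated with 15-point series, 92 uM to 5 nM final, for 24 h at 37C. Luciferase via ONE-Glo luminescence; gain of signal fitted against DMSO, T3 positive control.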
# THRA (gene 7067) = THRA (gene 7067) (UniProt P10827); test: TOX21_TRA_COA_Agonist_Followup_ratio: Tox21 Thyroid Hormone Receptor alpha Agonism through Coactivator Recruitment Follow-Up Assay, Ratio (AID 2283948; active means hit-call score of the fitted dose curve at least 0.9, where 1 is the maximum; inactive means score below 0.9)
# Outline: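 Read-out is the 520/495 nm emission ratio (ex 340 nm), scaled between DMSO-only wells as 0% and T3 wells as 100%. It reflects fluorescein-SRC-2 peptide recruitment to GST-TRα LBD detected via terbium anti-GST antibody.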
# THRB (gene 7068) [11] = molecular target: THRB (gene 7068) (UniProt P10828); test: TOX21_TRB_BLA_Agonist_Followup_ratio: Tox21 Thyroid Hormone Receptor beta Agonism Beta-lactamase (BLA) Follow-Up Assay, Ratio (AID 2283954)
# Outline: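 Human TRβ LBD–GAL4 DBD fusion in GeneBLAzer UAS-bla HEK293T cells; 11 concentrations in triplicate, 18 h at 37°C/5% CO2, T3 as agonist control. CCF4-AM substrate 2 h at room temperature; 460:530 nm ratio fitted for gain of signal versus DMSO.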
# THRB (gene 7068) [12] = molecular target: THRB (gene 7068) (UniProt P10828); test: TOX21_TRB_COA_Agonist_Followup_ratio: Tox21 Thyroid Hormone Receptor beta Agonism through Coactivator Recruitment Follow-Up Assay, Ratio (AID 2283963; active means hit-call score of the fitted dose curve at least 0.9, where 1 is the maximum; inactive means score below 0.9)
# Outline: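 Signal is the 520/495 nm emission ratio (excitation 340 nm), scaled between DMSO-only wells as 0% and T3 wells as 100%. It reflects fluorescein-labeled SRC-2 peptide recruitment to GST-TRβ ligand-binding domain detected via terbium anti-GST antibody.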
# [13] = molecular target: Retinoic acid receptor RXR-alpha (Homo sapiens) (UniProt P19793); test: TOX21_TR_RXR_BLA_Agonist_Followup_ratio: Tox21 Thyroid Hormone Receptor beta Retinoid X Receptor alpha (RXRa) Agonism Beta-lactamase (BLA) Follow-Up Assay, Ratio (AID 2283968)
# Outline: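 RXRa-UAS-bla HEK293T cells (GAL4 beta-lactamase reporter) were treated with compounds at 11 concentrations in triplicate for 16 h at 37C/5% CO2, then loaded with CCF4-AM substrate for 2 h at room temperature; activity is the 460:530 nm ratio versus DMSO baseline.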
# [14] = TOX21_TR_RXR_BLA_Agonist_Followup_viability: Viability Assessment in the Tox21 Thyroid Hormone Receptor beta Retinoid X Receptor alpha (RXRa) Agonism Beta-lactamase (BLA) Follow-Up Assay (AID 2283970)
# Outline: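 RXRa-UAS-bla HEK293T cells seeded at 2,500/well in phenol red-free DMEM with 2% charcoal-stripped FBS, exposed to compound 16h at 37C/5% CO2 in qHTS. Viability read by CellTiter-Glo ATP luminescence; bidirectional fitting against DMSO baseline, signal loss indicating cytotoxicity.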
# [15] = molecular target: Nucleoli Translocation, AR (gene 367) (UniProt P10275); test: UPITT_HCI_U2OS_AR_TIF2_Nucleoli_Antagonist: University of Pittsburgh U2OS Androgen Receptor-Transcriptional Intermediary Factor 2 (AR-TIF2) Antagonism High Content Imaging Assay for Nucleoli Translocation (AID 2283997)
# Outline: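 U2OS cells co-expressing red-fluorescent-tagged human AR and green-fluorescent-tagged TIF2, imaged by high-content microscopy for nucleolar red fluorescence. Antagonist mode against DHT; primary screen at 20 uM final (0.2% DMSO).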
# [16] = molecular target: Ratio of Nucleoli Translocation and Cytoplasm, AR (gene 367) (UniProt P10275); test: UPITT_HCI_U2OS_AR_TIF2_Nucleoli_Cytoplasm_Ratio_Antagonist: University of Pittsburgh U2OS Androgen Receptor-Transcriptional Intermediary Factor 2 (AR-TIF2) Antagonism High Content Imaging Assay for Ratio of Nucleoli Translocation and Cytoplasm (AID 2283999);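 further: antagonists lower the DHT-driven ratio of nucleolar to cytoplasmic red signal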
# Outline: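 U2OS cells expressing RFP-tagged human AR and GFP-tagged TIF2; compounds tested at 20 uM final (0.2% DMSO) in primary screen, 0.195–50 uM (0.5% DMSO) for concentration response. Readout: nucleolar-to-cytoplasmic red fluorescence ratio by high-content imaging, fitted relative to DHT.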
# [17] = molecular target: Ratio of Nucleoli Translocation and Cytoplasm, AR (gene 367) (UniProt P10275); test: UPITT_HCI_U2OS_AR_TIF2_Nucleoli_Cytoplasm_Ratio_Agonist: University of Pittsburgh U2OS Androgen Receptor-Transcriptional Intermediary Factor 2 (AR-TIF2) Agonism High Content Imaging Assay for Ratio of Nucleoli Translocation and Cytoplasm (AID 2284000);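 further: hits raise the red nucleolar to cytoplasm ratio above vehicle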
# Outline: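 U2OS cells expressing RFP-tagged human AR and GFP-tagged TIF2; high-content imaging ratio of nucleolar to cytoplasmic red fluorescence, fitted as gain of signal vs DMSO. Single point at 20 uM final (0.2% DMSO); concentration-response 0.195-50 uM final (0.5% DMSO).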
# [18] = molecular target: Nucleoli Translocation, AR (gene 367) (UniProt P10275); test: UPITT_HCI_U2OS_AR_TIF2_Nucleoli_Agonist: University of Pittsburgh U2OS Androgen Receptor-Transcriptional Intermediary Factor 2 (AR-TIF2) Agonism High Content Imaging Assay for Nucleoli Translocation (AID 2283998)
# Outline: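 Cells express human AR fused to red fluorescent protein and TIF2 fused to GFP. Red fluorescence in the nucleolar region was quantified by high-content imaging and fitted as gain-of-signal against a DMSO baseline. Compounds were tested at 0.195 to 50 uM final (0.5% DMSO).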
# Sequence of Luciferin 4-monooxygenase (Photinus pyralis) (P08659 whole entry, looked up): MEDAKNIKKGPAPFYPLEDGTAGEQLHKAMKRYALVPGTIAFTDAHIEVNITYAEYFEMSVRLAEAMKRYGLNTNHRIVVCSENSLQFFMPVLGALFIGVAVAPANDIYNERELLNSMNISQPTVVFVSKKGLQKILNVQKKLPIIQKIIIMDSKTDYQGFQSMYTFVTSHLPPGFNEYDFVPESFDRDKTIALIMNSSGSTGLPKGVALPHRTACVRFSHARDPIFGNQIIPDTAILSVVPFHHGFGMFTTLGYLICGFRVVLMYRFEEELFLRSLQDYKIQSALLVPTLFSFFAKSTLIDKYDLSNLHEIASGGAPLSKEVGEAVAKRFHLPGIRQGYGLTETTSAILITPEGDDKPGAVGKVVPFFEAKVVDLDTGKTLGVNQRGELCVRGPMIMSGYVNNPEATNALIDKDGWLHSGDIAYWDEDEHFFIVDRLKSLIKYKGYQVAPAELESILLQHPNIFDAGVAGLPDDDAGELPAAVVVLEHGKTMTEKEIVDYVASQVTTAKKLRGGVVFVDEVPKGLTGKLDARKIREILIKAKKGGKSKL
# Sequence of Nucleoli Translocation, AR (gene 367) (P10275 whole entry, looked up, the tested form may be a part): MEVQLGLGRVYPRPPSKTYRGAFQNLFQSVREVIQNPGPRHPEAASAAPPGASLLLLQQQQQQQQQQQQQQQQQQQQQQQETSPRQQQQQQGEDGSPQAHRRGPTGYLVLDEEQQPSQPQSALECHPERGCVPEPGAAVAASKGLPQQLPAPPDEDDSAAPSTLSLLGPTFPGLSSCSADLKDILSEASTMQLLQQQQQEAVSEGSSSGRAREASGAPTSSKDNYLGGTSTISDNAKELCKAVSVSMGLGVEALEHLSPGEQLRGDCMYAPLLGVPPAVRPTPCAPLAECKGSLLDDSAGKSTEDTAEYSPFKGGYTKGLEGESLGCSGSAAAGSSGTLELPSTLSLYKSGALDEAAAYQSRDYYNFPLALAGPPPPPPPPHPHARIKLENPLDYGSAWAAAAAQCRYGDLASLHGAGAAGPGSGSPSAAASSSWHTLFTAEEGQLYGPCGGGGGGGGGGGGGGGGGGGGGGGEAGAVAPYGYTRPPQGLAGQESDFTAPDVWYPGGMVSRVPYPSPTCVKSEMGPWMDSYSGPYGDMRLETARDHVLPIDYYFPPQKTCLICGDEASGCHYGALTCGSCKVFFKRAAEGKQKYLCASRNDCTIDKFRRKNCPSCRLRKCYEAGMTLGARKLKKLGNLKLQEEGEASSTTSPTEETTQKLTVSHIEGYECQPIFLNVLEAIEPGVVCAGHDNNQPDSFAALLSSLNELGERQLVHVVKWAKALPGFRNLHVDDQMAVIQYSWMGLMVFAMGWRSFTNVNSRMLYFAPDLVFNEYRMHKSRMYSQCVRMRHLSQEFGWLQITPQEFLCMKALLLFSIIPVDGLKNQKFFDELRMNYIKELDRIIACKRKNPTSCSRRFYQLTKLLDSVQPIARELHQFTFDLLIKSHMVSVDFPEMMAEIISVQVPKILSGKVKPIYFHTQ
# Sequence of Ratio of Nucleoli Translocation and Cytoplasm, AR (gene 367) (P10275 whole entry, looked up): as the sequence (P10275 whole entry, looked up, the tested form may be a part) above
# Sequence of THRB (gene 7068) (P10828 whole entry, looked up, the tested form may be a part): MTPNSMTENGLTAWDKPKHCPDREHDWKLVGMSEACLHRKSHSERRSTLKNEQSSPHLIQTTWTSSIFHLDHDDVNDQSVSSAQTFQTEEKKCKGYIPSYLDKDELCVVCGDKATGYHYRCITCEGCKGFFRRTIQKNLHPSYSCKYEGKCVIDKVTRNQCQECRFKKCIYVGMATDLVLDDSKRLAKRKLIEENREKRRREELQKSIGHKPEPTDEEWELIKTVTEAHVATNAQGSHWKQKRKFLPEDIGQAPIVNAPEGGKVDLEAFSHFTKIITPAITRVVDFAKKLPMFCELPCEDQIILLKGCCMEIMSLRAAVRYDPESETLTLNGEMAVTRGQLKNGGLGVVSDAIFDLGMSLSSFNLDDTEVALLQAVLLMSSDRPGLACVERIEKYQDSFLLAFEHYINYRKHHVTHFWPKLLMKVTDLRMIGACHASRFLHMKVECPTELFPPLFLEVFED
# Sequence of PGR (gene 5241) (P06401 whole entry, looked up, the tested form may be a part): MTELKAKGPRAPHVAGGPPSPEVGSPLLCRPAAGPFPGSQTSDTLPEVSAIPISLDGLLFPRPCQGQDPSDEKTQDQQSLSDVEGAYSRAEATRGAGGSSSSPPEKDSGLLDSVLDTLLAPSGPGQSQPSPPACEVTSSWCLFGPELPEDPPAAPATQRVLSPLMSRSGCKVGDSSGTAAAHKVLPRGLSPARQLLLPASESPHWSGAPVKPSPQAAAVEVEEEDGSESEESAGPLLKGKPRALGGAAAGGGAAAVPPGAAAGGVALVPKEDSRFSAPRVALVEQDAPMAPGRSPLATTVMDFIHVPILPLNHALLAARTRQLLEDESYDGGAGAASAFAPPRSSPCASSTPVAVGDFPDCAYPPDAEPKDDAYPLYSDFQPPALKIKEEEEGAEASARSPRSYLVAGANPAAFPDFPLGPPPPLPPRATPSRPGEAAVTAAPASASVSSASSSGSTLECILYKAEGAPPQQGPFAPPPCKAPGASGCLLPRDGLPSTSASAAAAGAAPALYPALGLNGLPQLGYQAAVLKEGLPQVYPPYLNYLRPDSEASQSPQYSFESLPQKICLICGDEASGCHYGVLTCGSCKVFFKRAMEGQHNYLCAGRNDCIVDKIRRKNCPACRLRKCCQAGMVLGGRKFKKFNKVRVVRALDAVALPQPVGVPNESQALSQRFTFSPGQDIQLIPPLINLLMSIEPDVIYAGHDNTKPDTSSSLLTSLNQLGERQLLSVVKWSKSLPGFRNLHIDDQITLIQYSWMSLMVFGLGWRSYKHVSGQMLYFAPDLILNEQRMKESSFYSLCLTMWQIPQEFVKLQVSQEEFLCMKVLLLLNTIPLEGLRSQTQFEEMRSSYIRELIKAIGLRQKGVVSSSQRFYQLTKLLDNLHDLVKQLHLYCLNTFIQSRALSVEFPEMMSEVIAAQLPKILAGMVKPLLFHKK
# Sequence of Retinoic acid receptor RXR-alpha (Homo sapiens) (P19793 whole entry, looked up, the tested form may be a part): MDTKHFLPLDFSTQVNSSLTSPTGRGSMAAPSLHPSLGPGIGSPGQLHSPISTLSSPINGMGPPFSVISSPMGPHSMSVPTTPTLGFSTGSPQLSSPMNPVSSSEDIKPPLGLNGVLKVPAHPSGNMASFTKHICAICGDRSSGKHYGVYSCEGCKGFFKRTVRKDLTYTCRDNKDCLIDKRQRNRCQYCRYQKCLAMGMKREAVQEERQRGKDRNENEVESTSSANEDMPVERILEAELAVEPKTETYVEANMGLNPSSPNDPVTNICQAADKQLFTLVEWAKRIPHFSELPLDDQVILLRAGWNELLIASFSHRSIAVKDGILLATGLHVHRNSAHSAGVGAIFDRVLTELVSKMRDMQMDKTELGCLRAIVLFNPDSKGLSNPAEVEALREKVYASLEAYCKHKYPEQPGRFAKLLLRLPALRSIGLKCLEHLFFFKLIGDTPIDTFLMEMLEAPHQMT
# Sequence of Cellular tumor antigen p53 (Homo sapiens) (P04637 whole entry, looked up): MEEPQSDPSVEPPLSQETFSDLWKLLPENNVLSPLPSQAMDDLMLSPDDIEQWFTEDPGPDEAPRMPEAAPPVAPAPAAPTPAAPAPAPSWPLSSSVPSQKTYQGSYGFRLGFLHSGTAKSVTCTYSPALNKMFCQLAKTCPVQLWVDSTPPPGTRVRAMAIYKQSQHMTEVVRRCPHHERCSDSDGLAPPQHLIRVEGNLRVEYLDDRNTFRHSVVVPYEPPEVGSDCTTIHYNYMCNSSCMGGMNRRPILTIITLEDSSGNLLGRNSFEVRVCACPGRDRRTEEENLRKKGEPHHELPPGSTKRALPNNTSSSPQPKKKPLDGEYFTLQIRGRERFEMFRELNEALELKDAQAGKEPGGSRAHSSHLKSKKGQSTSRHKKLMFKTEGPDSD
# Sequence of Thyroid hormone receptor alpha (Rattus norvegicus) + Thyroid hormone receptor beta (Rattus norvegicus) (P63059 whole entry, looked up): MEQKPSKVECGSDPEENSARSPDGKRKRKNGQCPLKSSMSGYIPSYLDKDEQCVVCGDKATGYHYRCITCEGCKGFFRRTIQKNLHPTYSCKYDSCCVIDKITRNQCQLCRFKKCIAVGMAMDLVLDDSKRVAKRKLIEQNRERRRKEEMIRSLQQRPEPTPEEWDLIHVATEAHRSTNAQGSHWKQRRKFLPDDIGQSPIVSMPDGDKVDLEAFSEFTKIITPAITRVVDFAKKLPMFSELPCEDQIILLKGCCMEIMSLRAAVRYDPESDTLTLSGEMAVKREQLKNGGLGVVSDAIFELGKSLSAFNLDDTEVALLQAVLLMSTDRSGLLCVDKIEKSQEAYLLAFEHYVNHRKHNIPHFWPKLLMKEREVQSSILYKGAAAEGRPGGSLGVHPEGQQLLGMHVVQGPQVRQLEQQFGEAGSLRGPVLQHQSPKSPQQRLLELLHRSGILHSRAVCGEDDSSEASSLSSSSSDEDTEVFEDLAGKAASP
# Sequence of Thyroid hormone receptor alpha (Rattus norvegicus) + Thyroid hormone receptor beta (Rattus norvegicus) (P18113 whole entry, looked up): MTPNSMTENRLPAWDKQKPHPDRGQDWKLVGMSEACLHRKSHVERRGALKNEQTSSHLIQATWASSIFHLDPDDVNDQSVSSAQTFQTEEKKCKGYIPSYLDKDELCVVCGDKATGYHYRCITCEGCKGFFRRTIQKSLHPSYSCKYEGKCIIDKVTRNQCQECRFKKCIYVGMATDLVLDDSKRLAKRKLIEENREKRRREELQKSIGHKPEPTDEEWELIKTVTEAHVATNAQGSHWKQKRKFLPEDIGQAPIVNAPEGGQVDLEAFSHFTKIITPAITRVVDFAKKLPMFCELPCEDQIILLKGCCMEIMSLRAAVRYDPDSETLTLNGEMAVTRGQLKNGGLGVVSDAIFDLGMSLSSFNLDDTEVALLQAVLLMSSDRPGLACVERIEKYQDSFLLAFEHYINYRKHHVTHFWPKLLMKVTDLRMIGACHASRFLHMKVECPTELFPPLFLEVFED
smiles,measurement,setting,value
S=c1[nH]c2cc(Cl)ccc2s1,outcome,[1],inactive
same,outcome,[2],inactive
O=[N+]([O-])c1ccc2[nH]c(=S)[nH]c2c1,outcome,[2],inactive
O=C(NO)c1ccccc1O,outcome,[2],inactive
Cn1c(=S)[nH]c2ccccc21,outcome,[2],inactive
CCCOc1ccc2c(c1)CC[C@@H]1[C@@H]2CC[C@]2(C)C(OC)CC[C@@H]12 (stereo partly specified),outcome,PGR (gene 5241) [3],inactive
same,AC50,PGR (gene 5241) [4],12.8 µM (active)
same,outcome,[5],inactive
same,outcome,[6],inactive
same,outcome,PGR (gene 5241) [7],inactive
O=c1cccc(O)[nH]1,outcome,[1],inactive
same,outcome,[2],inactive
CC(C)NCC(O)COc1ccc(CCOCC2CC2)cc1 (stereo unspecified),outcome,[8],inactive
CCOC(=O)c1cccc(O)c1,outcome,[1],inactive
same,outcome,[2],inactive
CNCCC(Oc1ccccc1OC)c1ccccc1 (stereo unspecified),outcome,[9],inactive
same,outcome,[8],inactive
Oc1cccnc1,outcome,[1],inactive
same,outcome,[2],inactive
Nc1ncn([C@H]2C[C@H](O)[C@@H](CO)O2)c(=O)n1,outcome,[10],inactive
same,outcome,THRA (gene 7067),inactive
same,outcome,THRB (gene 7068) [11],inactive
same,outcome,THRB (gene 7068) [12],inactive
same,outcome,[13],inactive
same,outcome,[14],inactive
C=C(NC(=O)C(=C)NC(=O)c1csc(C2=NC3c4csc(n4)C4NC(=O)c5csc(n5)C(C(C)(O)C(C)O)NC(=O)C5CSC(=N5)/C(=C/C)NC(=O)C(C(C)O)NC(=O)c5csc(n5)C3(CC2)NC(=O)C(C)NC(=O)C(=C)NC(=O)C(C)NC(=O)C(C(C)CC)NC2C=Cc3c(C(C)O)cc(nc3C2O)C(=O)OC4C)n1)C(N)=O (stereo unspecified),AC50,[10],2.47 µM (active)
same,outcome,THRA (gene 7067),inactive
same,outcome,THRB (gene 7068) [12],inactive
same,outcome,[13],inactive
same,outcome,[14],inactive
O=C1NC(=O)c2ccc3c4ccc5c6c(ccc(c7ccc1c2c73)c64)C(=O)NC5=O,outcome,[15],inactive
same,outcome,[16],inactive
same,outcome,[17],inactive
CCCCC(C)=O,outcome,[15],inactive
same,outcome,[18],inactive
same,outcome,[17],inactive
